From publication PMC5700166 come the findings set out here.

Where a chain is given by its changes, count along the chain named.

What all share (assay): protein-binding microarray (PBM); PBM: ~300 nM protein, 6 mM HEPES pH 7.8, 80 mM KCl, 0.5 mM EDTA, 0.5 mM EGTA, 6% glycerol, 35 ng/ul poly-dIdC, 1% milk, 1 h, room temperature; Ap Aiptasia and Nv Nematostella (sea anemones) / Co Capsaspora / Aq Amphimedon (sponge) / Dm Drosophila / Hu human; RHD is the Rel homology domain; high values mean tight binding
Holding throughout (details): dsDNA, one strand shown

One experiment deals with T1, GST-Ap-NF-kB RHD (Exaiptasia pallida (Aiptasia), UniProt A0A913YAJ5 2-422).
T1 sequence: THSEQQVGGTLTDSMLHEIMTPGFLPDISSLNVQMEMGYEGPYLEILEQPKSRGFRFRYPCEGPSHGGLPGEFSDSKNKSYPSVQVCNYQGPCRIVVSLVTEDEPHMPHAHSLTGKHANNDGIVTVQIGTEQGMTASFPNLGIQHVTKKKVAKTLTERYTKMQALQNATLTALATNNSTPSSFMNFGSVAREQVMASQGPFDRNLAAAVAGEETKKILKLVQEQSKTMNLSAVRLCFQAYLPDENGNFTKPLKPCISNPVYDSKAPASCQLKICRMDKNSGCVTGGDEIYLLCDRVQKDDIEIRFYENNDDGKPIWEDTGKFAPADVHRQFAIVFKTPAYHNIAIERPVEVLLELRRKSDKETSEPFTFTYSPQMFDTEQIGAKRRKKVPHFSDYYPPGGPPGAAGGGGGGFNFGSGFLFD

For experiment [1], the target named is T2, GST-Nv-NF-kB (Cys allele) (Nematostella vectensis, UniProt E5G601 2-411).
T2 sequence: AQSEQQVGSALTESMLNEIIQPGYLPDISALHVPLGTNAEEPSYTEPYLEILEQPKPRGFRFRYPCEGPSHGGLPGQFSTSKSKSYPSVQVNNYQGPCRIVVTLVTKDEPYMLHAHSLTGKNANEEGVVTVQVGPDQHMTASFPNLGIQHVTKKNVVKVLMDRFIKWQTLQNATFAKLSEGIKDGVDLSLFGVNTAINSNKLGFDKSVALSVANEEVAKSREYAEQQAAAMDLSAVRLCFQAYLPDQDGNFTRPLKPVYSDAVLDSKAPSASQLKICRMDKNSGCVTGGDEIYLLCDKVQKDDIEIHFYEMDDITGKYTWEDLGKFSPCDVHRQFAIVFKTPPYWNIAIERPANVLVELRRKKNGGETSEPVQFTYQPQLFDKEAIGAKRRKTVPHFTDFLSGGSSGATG

Experiment [2] has as its target T3, GST-Nv-NF-kB (Ser allele) (Nematostella vectensis, UniProt A7UNT2 2-411).
T3 sequence: T2 sequence with Q21R, C66S, S207N, E215Q, V217A, E225K, A268E, D399E

In another experiment the target is T4, GST-Co-NF-kB (Capsaspora owczarzaki, UniProt F1ARL5 200-546).
T4 sequence: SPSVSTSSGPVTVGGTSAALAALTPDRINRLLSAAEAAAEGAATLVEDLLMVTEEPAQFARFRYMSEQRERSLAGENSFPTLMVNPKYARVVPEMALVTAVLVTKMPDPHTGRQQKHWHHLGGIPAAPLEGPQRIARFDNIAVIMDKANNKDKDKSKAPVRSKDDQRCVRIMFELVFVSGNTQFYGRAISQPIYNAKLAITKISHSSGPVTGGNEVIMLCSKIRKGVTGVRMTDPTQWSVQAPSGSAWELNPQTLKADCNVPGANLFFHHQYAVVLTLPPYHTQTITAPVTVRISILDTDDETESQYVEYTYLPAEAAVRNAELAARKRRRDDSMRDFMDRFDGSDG

The target in the next experiment is T5, GST-Dm-Relish (Drosophila melanogaster, UniProt Q94527 99-473).
T5 sequence: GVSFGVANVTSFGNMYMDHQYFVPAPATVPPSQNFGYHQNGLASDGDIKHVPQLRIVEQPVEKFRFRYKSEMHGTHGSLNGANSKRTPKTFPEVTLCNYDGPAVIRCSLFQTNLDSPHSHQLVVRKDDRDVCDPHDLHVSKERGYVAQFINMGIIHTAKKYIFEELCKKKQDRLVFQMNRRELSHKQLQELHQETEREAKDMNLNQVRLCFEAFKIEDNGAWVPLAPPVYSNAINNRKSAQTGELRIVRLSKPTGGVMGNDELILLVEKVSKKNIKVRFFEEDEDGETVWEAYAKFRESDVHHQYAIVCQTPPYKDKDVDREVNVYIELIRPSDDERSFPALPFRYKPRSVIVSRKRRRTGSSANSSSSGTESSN

In a further experiment the target is T6, GST-Aq-NF-kB (Amphimedon queenslandica, UniProt A9Y5G7 2-389).
T6 sequence: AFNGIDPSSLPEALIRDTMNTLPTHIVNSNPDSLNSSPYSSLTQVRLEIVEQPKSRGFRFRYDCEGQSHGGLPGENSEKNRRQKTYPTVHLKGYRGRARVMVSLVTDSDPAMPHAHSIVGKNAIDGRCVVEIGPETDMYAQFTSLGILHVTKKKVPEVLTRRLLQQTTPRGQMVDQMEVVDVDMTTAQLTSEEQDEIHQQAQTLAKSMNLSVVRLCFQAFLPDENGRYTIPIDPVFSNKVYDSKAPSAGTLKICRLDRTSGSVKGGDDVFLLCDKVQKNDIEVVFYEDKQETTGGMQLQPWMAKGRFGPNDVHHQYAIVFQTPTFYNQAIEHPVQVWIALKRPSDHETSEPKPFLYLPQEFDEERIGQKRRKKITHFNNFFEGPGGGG

The target of a further experiment is GST-Hu-p50 (Homo sapiens, UniProt P19838 7-356).
Sequence of GST-Hu-p50 (P19838 7-356): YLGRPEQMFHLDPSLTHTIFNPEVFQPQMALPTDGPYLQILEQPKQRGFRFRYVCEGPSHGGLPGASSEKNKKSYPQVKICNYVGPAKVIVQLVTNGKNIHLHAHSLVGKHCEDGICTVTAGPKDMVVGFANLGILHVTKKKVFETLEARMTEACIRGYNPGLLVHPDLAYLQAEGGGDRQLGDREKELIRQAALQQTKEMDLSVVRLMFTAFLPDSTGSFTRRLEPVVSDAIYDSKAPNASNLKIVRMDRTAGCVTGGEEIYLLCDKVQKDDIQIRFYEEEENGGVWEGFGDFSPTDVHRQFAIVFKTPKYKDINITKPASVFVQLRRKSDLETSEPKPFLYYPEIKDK

As to “CCGATTAACATCACGGGGGATTCTGATGTTAATCGGGTCTTGATTCGCTTGACGCTGCTG”, the binding signal with GST-Ap-NF-kB RHD worked out at 8.95 z-score; in experiment [1], 7.68 z-score; in experiment [2], 8.48 z-score; with GST-Co-NF-kB, 7.06 z-score; with GST-Dm-Relish, 7.96 z-score; with GST-Aq-NF-kB it was 6.51 z-score. The same sequence yielded a binding signal in the experiment with GST-Hu-p50 of 7.01 z-score.

Consider “CCGATTAACATCACGGGTTTTCCTGATGTTAATCGGGTCTTGATTCGCTTGACGCTGCTG”, for which the binding signal with GST-Ap-NF-kB RHD was found to be 2.91 z-score; in experiment [1], 2.73 z-score; in experiment [2], 1.9 z-score; with GST-Co-NF-kB, 1.18 z-score; in the experiment with GST-Dm-Relish, 4.43 z-score; with GST-Aq-NF-kB it was 4.99 z-score. This sequence also gave a binding signal with GST-Hu-p50 of 2.29 z-score.

Regarding “CCGATTAACATCACATCCCCCCCTGATGTTAATCGGGTCTTGATTCGCTTGACGCTGCTG”, the binding signal with GST-Ap-NF-kB RHD is 6.1 z-score; in experiment [1], 4.66 z-score; in experiment [2], 4.88 z-score; in the experiment with GST-Co-NF-kB it was 6.54 z-score; with GST-Dm-Relish it was 4.53 z-score; in the experiment with GST-Aq-NF-kB, 4.42 z-score. Besides, the binding signal in the experiment with GST-Hu-p50 was 4.32 z-score.

Turning to “CCGATTAACATCAAACTTCCCCCTGATGTTAATCGGGTCTTGATTCGCTTGACGCTGCTG”, the binding signal was determined as 7.75 z-score with GST-Ap-NF-kB RHD; 7.86 z-score in experiment [1]; 9.14 z-score in experiment [2]; 9.35 z-score in the experiment with GST-Co-NF-kB; 7.36 z-score with GST-Dm-Relish; 7.49 z-score in the experiment with GST-Aq-NF-kB. In the experiment with GST-Hu-p50, the binding signal was determined as 6.72 z-score.

For the sequence “CCGATTAACATCAGAAACACCCCTGATGTTAATCGGGTCTTGATTCGCTTGACGCTGCTG”, the binding signal with GST-Ap-NF-kB RHD was determined as 3.57 z-score; in experiment [1], 2.68 z-score; in experiment [2] it was 2.16 z-score; with GST-Co-NF-kB, 3.34 z-score; in the experiment with GST-Dm-Relish, 3.56 z-score; with GST-Aq-NF-kB, 3.93 z-score. In the experiment with GST-Hu-p50, this sequence displayed a binding signal of 3.61 z-score.

For the sequence “CCGATTAACATCAGCAAATCCCCTGATGTTAATCGGGTCTTGATTCGCTTGACGCTGCTG”, the binding signal with GST-Ap-NF-kB RHD is 6.73 z-score; in experiment [1], 7.25 z-score; in experiment [2] it was 9.83 z-score; with GST-Co-NF-kB, 2.93 z-score; with GST-Dm-Relish it was 5.54 z-score; with GST-Aq-NF-kB, 5.19 z-score. In the experiment with GST-Hu-p50, this sequence returned a binding signal of 6.91 z-score.

With “CCGATTAACATCAAAAGTCCCCGTGATGTTAATCGGGTCTTGATTCGCTTGACGCTGCTG”, the binding signal in the experiment with GST-Ap-NF-kB RHD came out at 8.32 z-score; in experiment [1], 8.18 z-score; in experiment [2], 7.85 z-score; with GST-Co-NF-kB, 4.26 z-score; with GST-Dm-Relish, 9.25 z-score; with GST-Aq-NF-kB it was 7.44 z-score. The sequence further gave a binding signal in the experiment with GST-Hu-p50 of 6.58 z-score.

On to “CCGATTAACATCAGGGAATTTACTGATGTTAATCGGGTCTTGATTCGCTTGACGCTGCTG”, for which the binding signal worked out at 4.29 z-score in the experiment with GST-Ap-NF-kB RHD; 6.69 z-score in experiment [1]; 6.33 z-score in experiment [2]; 3.89 z-score in the experiment with GST-Co-NF-kB; 6.87 z-score with GST-Dm-Relish; 6.82 z-score with GST-Aq-NF-kB. In the experiment with GST-Hu-p50, this sequence yielded a binding signal of 5.14 z-score.

As to “CCGATTAACATCAATAAAACCCCTGATGTTAATCGGGTCTTGATTCGCTTGACGCTGCTG”, the binding signal is 5.73 z-score with GST-Ap-NF-kB RHD; 5.27 z-score in experiment [1]; 5.34 z-score in experiment [2]; 2.26 z-score with GST-Co-NF-kB; 7.35 z-score with GST-Dm-Relish; 5.25 z-score with GST-Aq-NF-kB. The same sequence returned a binding signal with GST-Hu-p50 of 6.19 z-score.

Consider “CCGATTAACATCAATCCTCCCCCTGATGTTAATCGGGTCTTGATTCGCTTGACGCTGCTG”, for which the binding signal with GST-Ap-NF-kB RHD came out at 5.52 z-score; in experiment [1] it was 4.44 z-score; in experiment [2] it was 5.85 z-score; with GST-Co-NF-kB it was 8.24 z-score; with GST-Dm-Relish, 2.9 z-score; in the experiment with GST-Aq-NF-kB, 4.98 z-score. This sequence gave a binding signal in the experiment with GST-Hu-p50 of 4.83 z-score.

Consider “CCGATTAACATCAAACATCCCCTTGATGTTAATCGGGTCTTGATTCGCTTGACGCTGCTG”, for which the binding signal worked out at 6.4 z-score in the experiment with GST-Ap-NF-kB RHD; 7.13 z-score in experiment [1]; 7.29 z-score in experiment [2]; 2.37 z-score in the experiment with GST-Co-NF-kB; 6.75 z-score with GST-Dm-Relish; 6.17 z-score with GST-Aq-NF-kB. Further, the binding signal with GST-Hu-p50 came out at 5.4 z-score.

On to “CCGATTAACATCACTGAAATCCCTGATGTTAATCGGGTCTTGATTCGCTTGACGCTGCTG”, for which the binding signal with GST-Ap-NF-kB RHD amounted to 2.61 z-score; in experiment [1], 2.29 z-score; in experiment [2] it was 1.72 z-score; in the experiment with GST-Co-NF-kB, 1.34 z-score; with GST-Dm-Relish, 3.35 z-score; with GST-Aq-NF-kB it was 2.54 z-score. In addition, the binding signal with GST-Hu-p50 came to 1.71 z-score.
